Bioassay records from PubChem.
NR2F2 inh: blocks human COUP-TFII nuclear receptor; P24468; inhibition, % at 8.6 µM; HEK293T NGFI-A luciferase reporter, luminescence; 370,000 tested, 0.7% active;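 active = inhibition above a per-plate cutoff, mean inhibition of test wells between control levels plus 3 SD, cut at about 38% in these data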;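 also: cells cotransfected with COUP-TFII expression vector driving the NGFI-A reporter; 0% = median of COUP-TF2 test wells and 100% = reporter-only cells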
Target sequence (P24468 whole entry, looked up): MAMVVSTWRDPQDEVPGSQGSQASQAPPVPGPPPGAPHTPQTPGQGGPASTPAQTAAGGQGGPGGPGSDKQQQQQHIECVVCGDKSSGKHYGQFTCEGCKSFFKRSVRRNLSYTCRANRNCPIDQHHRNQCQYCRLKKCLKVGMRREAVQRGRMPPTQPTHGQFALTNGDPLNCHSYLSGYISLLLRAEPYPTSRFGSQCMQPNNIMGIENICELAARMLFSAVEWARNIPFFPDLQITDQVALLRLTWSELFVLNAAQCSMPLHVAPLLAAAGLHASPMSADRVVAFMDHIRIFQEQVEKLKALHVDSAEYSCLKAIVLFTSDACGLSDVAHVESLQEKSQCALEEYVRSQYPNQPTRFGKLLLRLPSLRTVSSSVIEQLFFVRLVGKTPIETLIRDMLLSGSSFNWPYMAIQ
697 NFkB inh: inhibitors of the PMA/ionomycin-induced NF-kB reporter in 697 B cells; 697 B-cell NF-kB luciferase reporter, 16 h; inhibition, % at 4 µM; 330,000 tested, 0.33% active; in the data active = inhibition above about 35%
Jurkat NFkB inh: inhibitors of the PMA/ionomycin-induced NF-kB reporter in Jurkat cells; 330,000 tested, 0.53% active; PMA/ionomycin-induced NF-kB luciferase reporter, luminescence; inhibition, % at 4 µM; AID 435003; in the data active = inhibition above about 50%
GalR3 antag: antagonists of human GalR3; O60755; inhibition, % at 3 µM; 360,000 tested, 0.44% active; HEK293 GalR3-CNG cAMP membrane potential fluorescence; galR3 body fused to GalR1 C-terminus;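 active = inhibition above the screen-wide average plus 3 SD, cut at about 13% in these data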;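 also: forskolin and galanin both at EC90 stimulate the cells; cAMP rise reported by CNG channel membrane potential dye signal; 0% = forskolin plus galanin with DMSO and 100% = forskolin alone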
Target sequence (O60755 1-299 limits assumed): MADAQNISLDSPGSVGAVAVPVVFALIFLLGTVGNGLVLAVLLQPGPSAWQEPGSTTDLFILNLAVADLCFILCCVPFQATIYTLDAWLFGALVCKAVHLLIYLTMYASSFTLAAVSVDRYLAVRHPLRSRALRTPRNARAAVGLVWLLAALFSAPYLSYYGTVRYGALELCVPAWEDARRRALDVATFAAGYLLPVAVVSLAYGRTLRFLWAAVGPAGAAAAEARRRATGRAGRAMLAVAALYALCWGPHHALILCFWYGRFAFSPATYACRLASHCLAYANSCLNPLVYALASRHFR
Gli-Sufu block: antagonists of Gli-Sufu signaling; AID 588413; 340,000 tested, 0.74% active; Sufu-KO-LIGHT fibroblasts, Gli luciferase reporter luminescence; inhibition, % at 5 µM;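 active = inhibition above about 55%, limit read from the data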;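 also: 0% = DMSO-treated cells and 100% = wells with medium but no cells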
Gli-Sufu confirm: confirmation of Gli-SUFU pathway antagonists; shares compounds with Gli-Sufu block; Sufu-KO-LIGHT cells, Gli luciferase reporter, luminescence; inhibition, % at 5 µM; 2,500 tested, 40% active;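 active = mean inhibition at 5 µM reaching about 45%, limit read from the data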;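 also: plate controls were DMSO-treated cells for no effect and wells lacking cells for full effect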
Gli cytotox: counter-screen for Gli-SUFU antagonists: cytotoxicity | shares compounds with Gli-Sufu block | Sufu-KO-LIGHT cells cytotoxicity, ATP luminescence | cytotoxicity, % at 5 µM | 2,500 tested, 32% active;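 active = mean cytotoxicity at 5 µM above about 25%, limit read from the data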;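 also: cells exposed to compound overnight for roughly 16 to 18 hours; plate controls were DMSO wells with cells for no effect and medium without cells for full effect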
Wnt3a counter: Wnt3a reporter inhibition counter-screen; inhibition, % at 6.25 µM; shares compounds with Gli-Sufu block; Wnt-LIGHT cells, Wnt3a-driven luciferase reporter, luminescence; 2,500 tested, 20% active;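 active = mean inhibition above about 25%, limit read from the data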
Numbers without * were called inactive; nt = not tested or not shown. The list is not random: actives were taken first. Their share in the collection is about 2%.

SMILES	NR2F2 inh	697 NFkB inh	Jurkat NFkB inh	GalR3 antag	Gli-Sufu block	Gli-Sufu confirm	Gli cytotox	Wnt3a counter
CCN(C(=O)CN1C(=O)COc2ccc(S(=O)(=O)N3CCOCC3)cc21)c1ccc(OC)cc1	4.4	-22.4	-11.2	-6.5	52.2	11.3	13.1	-23.6
COc1cccc(/C=N/NC(=O)C(=O)Nc2ccccc2OC(F)(F)C(F)F)c1O	6.1	-80.4	22.7	-4.4	79.8*	71.5*	47.2*	65.6*
CCOC(=O)[C@]12CCCC=C1N(CCCOC)C(=O)[C@@H]2CC(=O)NCc1ccc(OC)c(OC)c1	-9.8	nt	nt	nt	nt	nt	nt	nt
COc1cc(NC(=S)NCCN2CCOCC2)cc(OC)c1OC	11.9	-19.0	-20.0	-3.9	50.9	24.3	3.1	1.8
CC(C)(C)NNC(=S)Nc1ccc(S(=O)(=O)N2CCOCC2)cc1	16.1	-9.0	-11.0	0.4	-5.6	nt	nt	nt
COCCNC(=O)C12CC3CC(CC(Cl)(C3)C1)C2	-22.2	-8.5	-14.8	3.1	51.8	30.9	-0.3	6.0
CCC[C@H]1[C@@H](NC(=O)c2cccc(Cl)c2)CC[C@@]23CCCN2C(=O)CCC[C@@H]13	-33.6	nt	nt	nt	nt	nt	nt	nt
Cc1cc(C)c2nc(N(CCCN(C)C)C(=O)c3ccc4c(c3)OCCO4)sc2c1	-13.7	-18.7	8.2	-6.3	70.8*	12.8	19.7	-60.7
COc1cc2c(c(OC)c1OC)-c1ccc(SC)c(=O)cc1C(NC(=O)C(F)(F)F)CC2 (stereo not given)	-60.8	nt	nt	2.6	50.9	60.0*	60.5*	41.4*
COC(=O)C(C(=O)OC)[C@H]1C=C[C@@H](C(=O)NS(=O)(=O)c2ccc(C)cc2)N(C(C)=O)C1	9.4	nt	nt	nt	nt	nt	nt	nt
CCC(=O)N1CCc2cc(S(=O)(=O)CCC(=O)Nc3ccc(C(C)=O)cc3)ccc21	15.0	-5.8	9.4	10.7	58.7*	19.4	0.0	15.6
CN1C2=CC=CC=CC2=[N+](C)C12C=CC(=[N+]([O-])[O-])C=C2[N+](=O)[O-] (stereo not given)	-3.9	10.6	0.0	-5.1	6.3	nt	nt	nt
Cc1ccc(C23CC4CC(CC(NC(=O)NN)(C4)C2)C3)cc1	11.7	12.6	3.3	-8.6	51.5	8.6	-2.6	2.8
CCOCc1nnc(NC(=O)c2c(-c3ccccc3)noc2C)s1	-10.4	6.0	12.3	-8.5	-15.2	nt	nt	nt
O=c1[nH]c(=O)n(-c2ccc(F)cc2)c2c1C(C(F)(F)F)(C(F)(F)F)N=C(c1ccc(F)cc1)N2	-3.5	-46.6	19.8	1.2	75.2*	68.5*	10.0	77.2*
COc1cc(OC)cc(C(=O)NCc2ccc(-n3cccc3)cc2)c1	-11.1	0.0	6.6	-1.0	4.8	nt	nt	nt
CC(=O)Nc1ccc(S(=O)(=O)N2CCC(C(N)=O)(N3CCCCC3)CC2)cc1	-5.7	-1.1	-14.1	-8.5	55.2*	30.0	-0.7	13.7
C/C(=C\C(=O)c1ccc(Br)cc1)NNC(=O)c1ccccc1	-48.5	26.9	-2.0	-2.6	54.4	8.5	6.1	-4.3
CCCc1sc(N/N=C/c2ccccn2)nc1-c1ccc(Br)cc1	-19.0	-89.4	-49.3	1.9	63.9*	80.5*	12.6	87.8*
CCOc1ccc(/C(O)=C/C(=O)C(=O)Nc2ccc(S(=O)(=O)NC(C)=O)cc2)cc1	-9.2	-15.2	-4.6	5.7	83.8*	17.2	12.1	-11.2
Cc1nc2nc(-c3cccs3)cn2nc1C	-53.4	-13.2	-20.4	-1.5	52.7	-64.1	11.9	-26.6
CCC[C@H]1[C@@H](OC(=O)NCCc2ccccc2)CC[C@@]23CCCN2C(=O)CCC[C@@H]13	17.0	nt	nt	nt	nt	nt	nt	nt
O=C(/C=C/NNC(=O)c1ccccc1)c1ccc([N+](=O)[O-])cc1	-15.1	2.0	7.2	-6.7	73.3*	33.9	27.7*	23.4
Cc1cccc(NC(=O)CCS(=O)(=O)c2ccccc2)c1C	4.5	nt	nt	nt	nt	nt	nt	nt
CCN(Cc1ccccc1)C(=O)Cn1cnc2c1c(=O)n(C)c(=O)n2C	-0.2	17.2	3.4	1.9	58.7*	15.1	16.6	22.4
SMILES	NR2F2 inh	697 NFkB inh	Jurkat NFkB inh	GalR3 antag	Gli-Sufu block	Gli-Sufu confirm	Gli cytotox	Wnt3a counter
COCCCN1C(=O)[C@H](CC(=O)NCCCN2CCCC2=O)[C@]2(C(=O)OC)CCCCC=C12	-7.6	nt	nt	nt	nt	nt	nt	nt
O=C(COc1ccccc1)N1CCN(c2nnc(-c3ccccc3)c3ccccc23)CC1	19.4	14.8	9.9	-6.1	96.3*	31.8	3.2	1.3
COc1ccc(OC(=O)C(C)N2C(=O)c3ccccc3C2=O)cc1 (stereo not given)	20.8	0.9	-1.8	-8.8	3.8	nt	nt	nt
C=CCN1[C@H](C#N)[C@@H](c2ccc(C#Cc3ccccc3OC)cc2)[C@H]1CO	19.0	nt	nt	nt	nt	nt	nt	nt
COc1ccc(-c2sc3cc4c(cc3c2C#CCO)OCO4)cc1	6.1	-50.1	-10.5	-6.2	-9.7	nt	nt	nt
FC(F)Sc1ccc(-n2cc(-c3ccccc3)[n+]3c2CCC3)cc1	5.0	-10.7	10.5	1.1	60.5*	58.6*	36.3*	-24.3
COC(=O)C1CN(Cc2ccc(OC)cc2)CCS(=O)(=O)N1Cc1ccc(OC)cc1 (stereo not given)	3.7	nt	nt	nt	nt	nt	nt	nt
CCOc1ccccc1NC(=O)CCn1ccnc1	8.0	8.3	0.4	-10.4	57.8*	14.8	19.2	-6.1
COC(=O)c1ccc(Oc2cc(C)nc(-n3nc(C)cc3C)n2)cc1	-63.8	nt	nt	-2.6	52.1	63.5*	59.8*	18.0
COC(=O)[C@]1(CNC(=O)C(F)(F)F)CC(=O)N(C)[C@@H]1c1ccccc1	-3.9	nt	nt	nt	nt	nt	nt	nt
Cc1cccc(C(=O)Nc2ccc(N3CCN(c4ccc(C(F)(F)F)cn4)CC3)nc2)c1	8.9	7.8	5.6	4.6	10.7	nt	nt	nt
C[C@H]1COc2cc(N3CCCC3)ccc2S(=O)(=O)N1C	15.0	nt	nt	nt	nt	nt	nt	nt
COC(=O)c1c(-c2ccc(C)cc2)csc1NC(=O)Cc1ccc(OC)c(OC)c1	26.5	nt	nt	-2.2	14.0	nt	nt	nt
COc1ccc(NC(=O)c2c(Nc3ccccc3)sc(C(=O)c3ccc(F)cc3)c2N)cc1	3.4	4.2	-2.7	-6.8	74.8*	85.4*	34.6*	81.2*
O=C(Nc1cc(Cl)ccc1F)C1CCCN1S(=O)(=O)c1cccc2cccnc12 (stereo not given)	2.3	nt	nt	nt	nt	nt	nt	nt
COc1cc(/C=C2\CC/C(=C\c3cc(OC)c(OC)c(OC)c3)C2=O)cc(OC)c1OC	0.1	25.6	18.2	-4.7	27.5	nt	nt	nt
COCCSc1ncccc1-c1nc2ccccc2[nH]1	2.1	nt	nt	nt	nt	nt	nt	nt
O=C(COc1ccccc1[N+](=O)[O-])N1CCC(Cc2ccccc2)CC1	14.1	-1.9	3.6	-1.1	1.2	nt	nt	nt
O=C(NCc1c(F)cccc1F)C1C2C=CC3(CN(Cc4ccccc4)C(=O)C13)O2 (stereo not given)	5.5	nt	nt	nt	nt	nt	nt	nt
CC(=O)Nc1ccc(NC(=O)Nc2ccccc2C)cc1	-18.4	8.8	-2.6	7.0	75.6*	26.5	-2.2	-43.8
